Reference: PubChem BioAssay AID1159580 (chemical genetic matrix, 2015)
Where “and” joins values, the source holds several entries; their conditions need not be identical. Equal entries are not always repeated. Screen size: about 5,500 compounds; about 2,000 (36%) were called active. Roughly 18% stayed inconclusive and do not appear here. No stated cut-off is given here; in the data, active means normalized growth mostly below about 0.91 (no sharp cut-off); inconclusive means no clear call, values can overlap the other calls; inactive means mostly above about 0.92. Some of the results follow.

Assay: chemical genetic growth profiling, strain panel (AID 1159580);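 further: tested at 20 µM; growth read once vehicle control cultures reached saturation at 30 °C; 1 = growth at the plate median or of vehicle wells; lower values mean less growth of the strain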
Details: growth OD

Measured: normalized growth

Nc1nc(N)c2nc(-c3ccccc3)c(N)nc2n1
inactive: S. cerevisiae deletion strains, locus YJR075W, strain HOC1, active compounds read low 1.01 | S. cerevisiae deletion strains, locus YKL009W, strain mrt4, active compounds read low 1.02 | S. cerevisiae deletion strains, locus YKL068W, active compounds read low 1 | S. cerevisiae deletion strains, locus YKL085W, strain MDH1 (second series), active compounds read low 1.01 | S. cerevisiae deletion strains, locus YKL085W, strain MDH1, active compounds read low 1.01 | S. cerevisiae deletion strains, locus YKL160W, strain elf1, active compounds read low 1 | S. cerevisiae deletion strains, locus YKL190W, strain CNB1, active compounds read low 1 | S. cerevisiae deletion strains, locus YKR001C, strain vps1, active compounds read low 1.02 | S. cerevisiae deletion strains, locus YKR026C, strain gcn3, active compounds read low 1.01 | S. cerevisiae deletion strains, locus YKR091W, strain srl3, active compounds read low 0.998 | S. cerevisiae deletion strains, locus YLL001W, strain dnm1, active compounds read low 1 | S. cerevisiae deletion strains, locus YLL026W, active compounds read low 0.999 | S. cerevisiae deletion strains, locus YLL041C, strain sdh2, active compounds read low 0.999 | S. cerevisiae deletion strains, locus YLR027C, strain aat2, active compounds read low 1.01 | S. cerevisiae deletion strains, locus YLR039C, strain RIC1, active compounds read low 1.04 | S. cerevisiae deletion strains, locus YLR058C, strain SHM2, active compounds read low 1 | S. cerevisiae deletion strains, locus YLR102C, strain apc9, active compounds read low 1.01 | S. cerevisiae deletion strains, locus YLR113W, strain HOG1, active compounds read low 1 | S. cerevisiae deletion strains, locus YLR221C, strain rsa3, active compounds read low 0.975 | S. cerevisiae deletion strains, locus YLR258W, strain gsy2, active compounds read low 0.999 | S. cerevisiae deletion strains, locus YLR262C, strain YPT6 (second series), active compounds read low 1.02 | S. cerevisiae deletion strains, locus YLR262C, strain YPT6, active compounds read low 1 | S. cerevisiae deletion strains, locus YLR268W, strain sec22, active compounds read low 1.05 | S. cerevisiae deletion strains, locus YLR320W, strain mms22, active compounds read low 0.99 | S. cerevisiae deletion strains, locus YLR330W, strain CHS5, active compounds read low 1.01 | S. cerevisiae deletion strains, locus YLR342W, strain FKS1 (second series), active compounds read low 1.02 | S. cerevisiae deletion strains, locus YLR342W, strain FKS1, active compounds read low 0.996 | S. cerevisiae deletion strains, locus YLR357W, strain rsc2, active compounds read low 1.01 | S. cerevisiae deletion strains, locus YLR370C, strain arc18, active compounds read low 0.995 | S. cerevisiae deletion strains, locus YLR371W, strain rom2, active compounds read low 1.01 | S. cerevisiae deletion strains, locus YLR384C, strain iki3, active compounds read low 1.01 | S. cerevisiae deletion strains, locus YLR418C, strain cdc73, active compounds read low 0.972 | S. cerevisiae deletion strains, locus YML016C, strain PPZ1, active compounds read low 0.999 | S. cerevisiae deletion strains, locus YML032C, strain rad52, active compounds read low 1.02 | S. cerevisiae deletion strains, locus YML120C, strain ndi1, active compounds read low 1.02 | S. cerevisiae deletion strains, locus YML124C, strain tub3, active compounds read low 1.01 | S. cerevisiae deletion strains, locus YMR058W, strain fet3, active compounds read low 1.01 | S. cerevisiae deletion strains, locus YMR078C, strain ctf18, active compounds read low 1 | S. cerevisiae deletion strains, locus YMR125W, strain sto1, active compounds read low 1 | S. cerevisiae deletion strains, locus YMR129W, active compounds read low 0.998 | S. cerevisiae deletion strains, locus YMR205C, strain PFK2, active compounds read low 1.01 | S. cerevisiae deletion strains, locus YMR223W, strain ubp8, active compounds read low 0.994 | S. cerevisiae deletion strains, locus YMR231W, strain pep5, active compounds read low 0.997 | S. cerevisiae deletion strains, locus YMR263W, strain SAP30, active compounds read low 1 and 0.995 | S. cerevisiae deletion strains, locus YMR307W, strain GAS1, active compounds read low 1.04 and 1.01 | S. cerevisiae deletion strains, locus YNL067W, strain RPL9B, active compounds read low 0.995 | S. cerevisiae deletion strains, locus YNL071W, strain lat1, active compounds read low 0.996 | S. cerevisiae deletion strains, locus YNL153C, strain GIM3, active compounds read low 1 | S. cerevisiae deletion strains, locus YNL175C, strain NOP13, active compounds read low 0.987 | S. cerevisiae deletion strains, locus YNL183C, strain NPR1, active compounds read low 0.933 | S. cerevisiae deletion strains, locus YNL197C, strain WHI3, active compounds read low 0.967 | S. cerevisiae deletion strains, locus YNL209W, strain ssb2, active compounds read low 1 | S. cerevisiae deletion strains, locus YNL224C, strain SQS1, active compounds read low 0.995 | S. cerevisiae deletion strains, locus YNL233W, strain BNI4, active compounds read low 1 | S. cerevisiae deletion strains, locus YNL248C, strain rpa49, active compounds read low 0.969 | S. cerevisiae deletion strains, locus YNL250W, strain rad50, active compounds read low 1 | S. cerevisiae deletion strains, locus YNL271C, strain bni1, active compounds read low 1.01 | S. cerevisiae deletion strains, locus YNL298W, strain CLA4, active compounds read low 1.03 | S. cerevisiae deletion strains, locus YNL307C, strain MCK1, active compounds read low 1.01 | S. cerevisiae deletion strains, locus YNL322C, strain KRE1 (second series), active compounds read low 1.01 | S. cerevisiae deletion strains, locus YNL322C, strain KRE1, active compounds read low 1 | S. cerevisiae deletion strains, locus YNR049C, strain mso1, active compounds read low 0.993 | S. cerevisiae deletion strains, locus YNR052C, strain pop2, active compounds read low 1.01 | S. cerevisiae deletion strains, locus YOL006C, strain TOP1, active compounds read low 1.02 | S. cerevisiae deletion strains, locus YOL012C, strain htz1 0.947 | S. cerevisiae deletion strains, locus YOL147C, strain pex11, active compounds read low 1.01 | S. cerevisiae deletion strains, locus YOR001W, strain rrp6, active compounds read low 1.01 | S. cerevisiae deletion strains, locus YOR061W, strain CKA2, active compounds read low 0.999 | S. cerevisiae deletion strains, locus YOR069W, strain VPS5, active compounds read low 1 | S. cerevisiae deletion strains, locus YOR070C, strain gyp1, active compounds read low 0.991 | S. cerevisiae deletion strains, locus YOR080W, strain dia2, active compounds read low 1.01 | S. cerevisiae deletion strains, locus YOR083W, strain WHI5 (second series), active compounds read low 0.969 | S. cerevisiae deletion strains, locus YOR083W, strain WHI5, active compounds read low 0.989 | S. cerevisiae deletion strains, locus YOR106W, strain vam3, active compounds read low 1.02 | S. cerevisiae deletion strains, locus YOR136W, strain idh2, active compounds read low 0.993 | S. cerevisiae deletion strains, locus YOR144C, strain elg1, active compounds read low 1.01 | S. cerevisiae deletion strains, locus YOR184W, strain ser1, active compounds read low 0.98 | S. cerevisiae deletion strains, locus YOR231W, strain MKK1, active compounds read low 1.01 | S. cerevisiae deletion strains, locus YOR265W, strain rbl2, active compounds read low 0.996 | S. cerevisiae deletion strains, locus YOR270C, strain vph1, active compounds read low 1.01 | S. cerevisiae deletion strains, locus YOR290C, strain snf2, active compounds read low 0.991 | S. cerevisiae deletion strains, locus YOR316C, strain cot1, active compounds read low 1.01 | S. cerevisiae deletion strains, locus YPL051W, strain arl3, active compounds read low 0.993 | S. cerevisiae deletion strains, locus YPL055C, strain LGE1, active compounds read low 1.02 | S. cerevisiae deletion strains, locus YPL078C, strain atp4, active compounds read low 1.01 | S. cerevisiae deletion strains, locus YPL106C, strain sse1, active compounds read low 0.995 | S. cerevisiae deletion strains, locus YPL240C, strain hsp82, active compounds read low 1 | S. cerevisiae deletion strains, locus YPL241C, strain CIN2, active compounds read low 1 and 0.998 | S. cerevisiae deletion strains, locus YPL256C, strain CLN2, active compounds read low 0.99 | S. cerevisiae deletion strains, locus YPR119W, strain clb2, active compounds read low 1 | S. cerevisiae deletion strains, locus YPR141C, strain kar3, active compounds read low 1.01 | S. cerevisiae deletion strains, locus YPR163C, strain tif3, active compounds read low 1.02 | S. cerevisiae deletion strains, locus YPR167C, strain met16, active compounds read low 1.01 | S. cerevisiae deletion strains, strain wtn01, active compounds read low 1.01 | S. cerevisiae strains, strain wild type, active compounds read low 0.997
